# Laboratory results reported in PMC11006913.
# Legend:
# Assay in all cases: PBM; 200 nM protein, PBS
# Conditions in all cases: dsDNA, one strand shown
# HOXC10 [1] = molecular target: HOXC10 (Homo sapiens, UniProt Q9NYD6 254-340)
# HOXC10 [2] = molecular target: HOXC10 (Homo sapiens, UniProt Q9NYD6 254-340, K271E)
# ALX4 [3] = molecular target: ALX4 (Homo sapiens, UniProt Q9H161 200-286)
# PRRX1 [4] = molecular target: PRRX1 (Homo sapiens, UniProt P54821 80-166, F113S)
# ALX4 [5] = molecular target: ALX4 (Homo sapiens, UniProt Q9H161 200-286, Q225E)
# PRRX1 [6] = molecular target: PRRX1 (Homo sapiens, UniProt P54821 80-166)
# VAX1 [7] = molecular target: VAX1 (Homo sapiens, UniProt Q5SQQ9 86-172)
# VAX1 [8] = molecular target: VAX1 (Homo sapiens, UniProt Q5SQQ9 86-172, T142I)
# VAX1 [9] = molecular target: VAX1 (Homo sapiens, UniProt Q5SQQ9 86-172, K157R)
# Sequence of VAX1 (Homo sapiens, UniProt Q5SQQ9 86-172, K157R) (Q5SQQ9 86-172 K157R): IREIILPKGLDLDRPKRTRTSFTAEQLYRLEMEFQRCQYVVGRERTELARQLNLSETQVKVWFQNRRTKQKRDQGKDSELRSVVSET
# Sequence of HOXC10 (Homo sapiens, UniProt Q9NYD6 254-340) (Q9NYD6 254-340): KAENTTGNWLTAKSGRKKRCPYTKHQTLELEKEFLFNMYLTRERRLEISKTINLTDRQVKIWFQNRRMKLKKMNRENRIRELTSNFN
# Sequence of HOXC10 (Homo sapiens, UniProt Q9NYD6 254-340, K271E) (Q9NYD6 254-340 K271E): as the sequence (Q9NYD6 254-340) above, with K18E counted along it
# Sequence of ALX4 (Homo sapiens, UniProt Q9H161 200-286) (Q9H161 200-286): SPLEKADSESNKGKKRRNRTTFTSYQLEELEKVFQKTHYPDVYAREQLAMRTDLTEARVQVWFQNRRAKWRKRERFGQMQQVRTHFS
# Sequence of PRRX1 (Homo sapiens, UniProt P54821 80-166, F113S) (P54821 80-166 F113S): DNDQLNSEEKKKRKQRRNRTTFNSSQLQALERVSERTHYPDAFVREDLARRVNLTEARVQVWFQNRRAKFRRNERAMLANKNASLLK
# Sequence of ALX4 (Homo sapiens, UniProt Q9H161 200-286, Q225E) (Q9H161 200-286 Q225E): as the sequence (Q9H161 200-286) above, with Q26E counted along it
# Sequence of PRRX1 (Homo sapiens, UniProt P54821 80-166) (P54821 80-166): as the sequence (P54821 80-166 F113S) above, with S34F counted along it
# Sequence of VAX1 (Homo sapiens, UniProt Q5SQQ9 86-172) (Q5SQQ9 86-172): as the sequence (Q5SQQ9 86-172 K157R) above, with R72K counted along it
# Sequence of VAX1 (Homo sapiens, UniProt Q5SQQ9 86-172, T142I) (Q5SQQ9 86-172 T142I): as the sequence (Q5SQQ9 86-172 K157R) above, with T57I, R72K counted along it
sequence,measurement,setting,value
GCGACGAC,binding signal,HOXC10 [1],"10.1 upbm affinity estimate (log intensity, higher = more binding, comparable within an allelic series)"
same,binding signal,HOXC10 [2],"10 upbm affinity estimate (log intensity, higher = more binding, comparable within an allelic series)"
CGCCAGCG,binding signal,HOXC10 [1],"10 upbm affinity estimate (log intensity, higher = more binding, comparable within an allelic series)"
same,binding signal,HOXC10 [2],"9.94 upbm affinity estimate (log intensity, higher = more binding, comparable within an allelic series)"
CCCGAGAC,binding signal,HOXC10 [1],"9.98 upbm affinity estimate (log intensity, higher = more binding, comparable within an allelic series)"
same,binding signal,HOXC10 [2],"9.98 upbm affinity estimate (log intensity, higher = more binding, comparable within an allelic series)"
ATACTAAT,binding signal,HOXC10 [1],"11.3 upbm affinity estimate (log intensity, higher = more binding, comparable within an allelic series)"
same,binding signal,HOXC10 [2],"11.2 upbm affinity estimate (log intensity, higher = more binding, comparable within an allelic series)"
GCGGTGCC,binding signal,HOXC10 [1],"10 upbm affinity estimate (log intensity, higher = more binding, comparable within an allelic series)"
same,binding signal,HOXC10 [2],"10 upbm affinity estimate (log intensity, higher = more binding, comparable within an allelic series)"
GCTCCCGA,binding signal,HOXC10 [1],"9.93 upbm affinity estimate (log intensity, higher = more binding, comparable within an allelic series)"
same,binding signal,HOXC10 [2],"10.1 upbm affinity estimate (log intensity, higher = more binding, comparable within an allelic series)"
CCTTGCGA,binding signal,HOXC10 [1],"10 upbm affinity estimate (log intensity, higher = more binding, comparable within an allelic series)"
same,binding signal,HOXC10 [2],"10.1 upbm affinity estimate (log intensity, higher = more binding, comparable within an allelic series)"
ATATCAGG,binding signal,HOXC10 [1],"10.6 upbm affinity estimate (log intensity, higher = more binding, comparable within an allelic series)"
same,binding signal,HOXC10 [2],"10.7 upbm affinity estimate (log intensity, higher = more binding, comparable within an allelic series)"
ACGCGAGC,binding signal,HOXC10 [1],"10.1 upbm affinity estimate (log intensity, higher = more binding, comparable within an allelic series)"
same,binding signal,HOXC10 [2],"10.1 upbm affinity estimate (log intensity, higher = more binding, comparable within an allelic series)"
CAGCGCGG,binding signal,HOXC10 [1],"10 upbm affinity estimate (log intensity, higher = more binding, comparable within an allelic series)"
same,binding signal,HOXC10 [2],"9.95 upbm affinity estimate (log intensity, higher = more binding, comparable within an allelic series)"
GACTGGGC,binding signal,HOXC10 [1],"9.98 upbm affinity estimate (log intensity, higher = more binding, comparable within an allelic series)"
same,binding signal,HOXC10 [2],"10 upbm affinity estimate (log intensity, higher = more binding, comparable within an allelic series)"
CAGCGCCC,binding signal,HOXC10 [1],"9.88 upbm affinity estimate (log intensity, higher = more binding, comparable within an allelic series)"
same,binding signal,HOXC10 [2],"9.95 upbm affinity estimate (log intensity, higher = more binding, comparable within an allelic series)"
CATAAATA,binding signal,HOXC10 [1],"12.1 upbm affinity estimate (log intensity, higher = more binding, comparable within an allelic series)"
same,binding signal,HOXC10 [2],"11.5 upbm affinity estimate (log intensity, higher = more binding, comparable within an allelic series)"
CTTTCTTC,binding signal,HOXC10 [1],"9.98 upbm affinity estimate (log intensity, higher = more binding, comparable within an allelic series)"
same,binding signal,HOXC10 [2],"10.1 upbm affinity estimate (log intensity, higher = more binding, comparable within an allelic series)"
AATTGCAA,binding signal,HOXC10 [1],"11.1 upbm affinity estimate (log intensity, higher = more binding, comparable within an allelic series)"
same,binding signal,HOXC10 [2],"11 upbm affinity estimate (log intensity, higher = more binding, comparable within an allelic series)"
AGGCTTCG,binding signal,HOXC10 [1],"9.94 upbm affinity estimate (log intensity, higher = more binding, comparable within an allelic series)"
same,binding signal,HOXC10 [2],"10 upbm affinity estimate (log intensity, higher = more binding, comparable within an allelic series)"
CACTGACG,binding signal,HOXC10 [1],"10 upbm affinity estimate (log intensity, higher = more binding, comparable within an allelic series)"
same,binding signal,HOXC10 [2],"10.1 upbm affinity estimate (log intensity, higher = more binding, comparable within an allelic series)"
CTTAAATA,binding signal,HOXC10 [1],"10.9 upbm affinity estimate (log intensity, higher = more binding, comparable within an allelic series)"
same,binding signal,HOXC10 [2],"10.7 upbm affinity estimate (log intensity, higher = more binding, comparable within an allelic series)"
GAAGCTCC,binding signal,HOXC10 [1],"10.1 upbm affinity estimate (log intensity, higher = more binding, comparable within an allelic series)"
same,binding signal,HOXC10 [2],"10.1 upbm affinity estimate (log intensity, higher = more binding, comparable within an allelic series)"
AGAAAAAG,binding signal,HOXC10 [1],"10 upbm affinity estimate (log intensity, higher = more binding, comparable within an allelic series)"
same,binding signal,HOXC10 [2],"10.1 upbm affinity estimate (log intensity, higher = more binding, comparable within an allelic series)"
ATAACACC,binding signal,HOXC10 [1],"11.1 upbm affinity estimate (log intensity, higher = more binding, comparable within an allelic series)"
same,binding signal,HOXC10 [2],"10.8 upbm affinity estimate (log intensity, higher = more binding, comparable within an allelic series)"
GAAGCTGC,binding signal,HOXC10 [1],"10.1 upbm affinity estimate (log intensity, higher = more binding, comparable within an allelic series)"
same,binding signal,HOXC10 [2],"10 upbm affinity estimate (log intensity, higher = more binding, comparable within an allelic series)"
AGGCTTCC,binding signal,HOXC10 [1],"10.1 upbm affinity estimate (log intensity, higher = more binding, comparable within an allelic series)"
same,binding signal,HOXC10 [2],"10.1 upbm affinity estimate (log intensity, higher = more binding, comparable within an allelic series)"
CCGACTCG,binding signal,HOXC10 [1],"10.1 upbm affinity estimate (log intensity, higher = more binding, comparable within an allelic series)"
same,binding signal,HOXC10 [2],"10.1 upbm affinity estimate (log intensity, higher = more binding, comparable within an allelic series)"
AAGCCTGG,binding signal,HOXC10 [1],"10.1 upbm affinity estimate (log intensity, higher = more binding, comparable within an allelic series)"
same,binding signal,HOXC10 [2],"10 upbm affinity estimate (log intensity, higher = more binding, comparable within an allelic series)"
AATGGTCC,binding signal,HOXC10 [1],"11 upbm affinity estimate (log intensity, higher = more binding, comparable within an allelic series)"
same,binding signal,HOXC10 [2],"10.9 upbm affinity estimate (log intensity, higher = more binding, comparable within an allelic series)"
TTGGCCAA,binding signal,HOXC10 [1],"9.97 upbm affinity estimate (log intensity, higher = more binding, comparable within an allelic series)"
same,binding signal,HOXC10 [2],"9.93 upbm affinity estimate (log intensity, higher = more binding, comparable within an allelic series)"
ATGTGCTA,binding signal,HOXC10 [1],"10.7 upbm affinity estimate (log intensity, higher = more binding, comparable within an allelic series)"
same,binding signal,HOXC10 [2],"10.7 upbm affinity estimate (log intensity, higher = more binding, comparable within an allelic series)"
CTCCTCTC,binding signal,HOXC10 [1],"10 upbm affinity estimate (log intensity, higher = more binding, comparable within an allelic series)"
same,binding signal,HOXC10 [2],"10 upbm affinity estimate (log intensity, higher = more binding, comparable within an allelic series)"
AAAGCGGG,binding signal,HOXC10 [1],"9.98 upbm affinity estimate (log intensity, higher = more binding, comparable within an allelic series)"
same,binding signal,HOXC10 [2],"10.1 upbm affinity estimate (log intensity, higher = more binding, comparable within an allelic series)"
CTCTCCGA,binding signal,HOXC10 [1],"9.99 upbm affinity estimate (log intensity, higher = more binding, comparable within an allelic series)"
same,binding signal,HOXC10 [2],"9.97 upbm affinity estimate (log intensity, higher = more binding, comparable within an allelic series)"
AACATTAT,binding signal,HOXC10 [1],"11.6 upbm affinity estimate (log intensity, higher = more binding, comparable within an allelic series)"
same,binding signal,HOXC10 [2],"11.3 upbm affinity estimate (log intensity, higher = more binding, comparable within an allelic series)"
GTCGGCGA,binding signal,ALX4 [3],"8.22 upbm affinity estimate (log intensity, higher = more binding, comparable within an allelic series)"
same,binding signal,PRRX1 [4],"9.28 upbm affinity estimate (log intensity, higher = more binding, comparable within an allelic series)"
same,binding signal,ALX4 [5],"8.22 upbm affinity estimate (log intensity, higher = more binding, comparable within an allelic series)"
same,binding signal,PRRX1 [6],"9.44 upbm affinity estimate (log intensity, higher = more binding, comparable within an allelic series)"
ATGAATTG,binding signal,ALX4 [3],"11 upbm affinity estimate (log intensity, higher = more binding, comparable within an allelic series)"
CGTCCGCC,binding signal,HOXC10 [1],"9.96 upbm affinity estimate (log intensity, higher = more binding, comparable within an allelic series)"
same,binding signal,HOXC10 [2],"10 upbm affinity estimate (log intensity, higher = more binding, comparable within an allelic series)"
same,binding signal,VAX1 [7],"7.19 upbm affinity estimate (log intensity, higher = more binding, comparable within an allelic series)"
same,binding signal,VAX1 [8],"7.31 upbm affinity estimate (log intensity, higher = more binding, comparable within an allelic series)"
same,binding signal,VAX1 [9],"7.05 upbm affinity estimate (log intensity, higher = more binding, comparable within an allelic series)"
